Screens: PubChem, National Center for Advancing Translational Sciences (NCATS)
Only some compounds are listed: those with a hit (about 12% of all), similar ones and a draw of the others.
G9a block – blocks human histone lysine methyltransferase G9a. Q96KQ7. G9a H3K9 monomethylation, AlphaScreen, 2 h. Potency, µM (doses to about 102 µM), for inactives: top-dose activity, negative = inhibition, usual class: inhibitors. 350,000 tested, 8.8% active. AID 504332; note: % is set by controls: 0 for no effect and ±100 for the full control effect; nearly all actives have a fitted effect of over 75% in size
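AlphaScreen detection with an anti-monomethyl H3K9 antibody quantified product after a 2 h room-temperature reaction containing 500 nM biotinylated H3K9 peptide, 20 µM SAM and 20 nM enzyme, which had been preincubated 15 min with compound.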
JMJD2A Tudor – blocks the human JMJD2A Tudor domain | AlphaScreen JMJD2A-Tudor / H3K4me3 peptide binding | Potency, µM (series often up to 114 µM), without a hit: at the top dose activity change, negative = inhibition, hits mostly inhibitors | 390,000 tested, 4.4% active | AID 504339; note: % is set by controls: 0 for no effect and ±100 for the full control effect; nearly all actives have a fitted effect of over 50% in size
Target sequence (O75164 whole entry, looked up, the tested form may be a part): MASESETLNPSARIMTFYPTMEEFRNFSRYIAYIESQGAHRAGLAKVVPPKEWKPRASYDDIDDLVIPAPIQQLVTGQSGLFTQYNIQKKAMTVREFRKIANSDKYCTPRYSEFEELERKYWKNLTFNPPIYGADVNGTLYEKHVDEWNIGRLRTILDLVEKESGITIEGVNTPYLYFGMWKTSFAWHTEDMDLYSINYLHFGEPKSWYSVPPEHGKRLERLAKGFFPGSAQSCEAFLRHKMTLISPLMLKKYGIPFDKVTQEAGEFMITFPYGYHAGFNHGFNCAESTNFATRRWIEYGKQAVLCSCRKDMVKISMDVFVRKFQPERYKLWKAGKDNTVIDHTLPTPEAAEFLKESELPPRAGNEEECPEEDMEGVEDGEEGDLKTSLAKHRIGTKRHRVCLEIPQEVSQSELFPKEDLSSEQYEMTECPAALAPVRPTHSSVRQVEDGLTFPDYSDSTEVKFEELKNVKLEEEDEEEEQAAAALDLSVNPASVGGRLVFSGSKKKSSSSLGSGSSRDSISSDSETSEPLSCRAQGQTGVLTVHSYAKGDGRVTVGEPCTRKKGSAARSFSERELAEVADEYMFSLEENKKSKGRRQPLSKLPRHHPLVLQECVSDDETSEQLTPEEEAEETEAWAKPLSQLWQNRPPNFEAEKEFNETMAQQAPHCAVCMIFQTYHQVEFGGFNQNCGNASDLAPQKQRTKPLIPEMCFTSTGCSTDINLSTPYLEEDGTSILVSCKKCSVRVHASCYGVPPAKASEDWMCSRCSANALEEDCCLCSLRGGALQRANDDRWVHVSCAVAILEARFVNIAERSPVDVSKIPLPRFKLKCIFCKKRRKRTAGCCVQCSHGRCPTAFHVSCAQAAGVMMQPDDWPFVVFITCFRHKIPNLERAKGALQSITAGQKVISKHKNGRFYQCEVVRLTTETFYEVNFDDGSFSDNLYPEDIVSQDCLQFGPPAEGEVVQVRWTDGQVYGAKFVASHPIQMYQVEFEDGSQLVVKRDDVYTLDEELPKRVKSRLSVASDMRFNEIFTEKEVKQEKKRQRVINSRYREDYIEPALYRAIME
Sfp inh – inhibitors of Bacillus subtilis Sfp phosphopantetheinyl transferase; Potency, µM, without a hit: largest response in the series, negative = inhibition, actives largely listed as inhibitors; 310,000 tested, 3.5% active; Q9F4F7; AID 1490; Biochemical Sfp PPTase activity, qHTS;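 note: the enzyme is Sfp with the accession as filed and its product quenches rhodamine fluorescence; 0% = enzyme reaction without inhibitor and -100% = no enzyme wells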
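Compounds were incubated with enzyme (final 15 nM) for 15 min at room temperature before substrate addition started the reaction. Fluorescence at 525 nm excitation, 598 nm emission was recorded immediately and after 30 minutes.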
HP1b chromo inh – HP1-beta chromodomain-methylated histone interaction inhibition; P83916; AlphaScreen HP1-beta / biotin-H3K9me3 peptide binding; Potency, µM (top dose mostly 114 µM), for inactives: top-dose activity change, negative = inhibition, usual class: inhibitors; 390,000 tested, 0.56% active; AID 540317; note: nearly all actives have a fitted effect of over 70% in size
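HP1-beta protein (50 nM final) preincubated 30 min at room temperature with biotinylated H3(1-18)K9me3 peptide (50 nM) in PBS pH 7.4, 0.01% Tween-20, then compound added for 30 min. AlphaScreen streptavidin donor/nickel chelate acceptor beads (10 ug/mL final), 30 min dark, luminescence read.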
BAZ2B block – inhibitors of human BAZ2B bromodomain; Potency, µM (doses to about 114 µM), inactives show at the highest dose activity change, negative = inhibition, usual class: inhibitors; 360,000 tested, 4.4% active; AlphaScreen BAZ2B-H3K14Ac peptide displacement; AID 504333; Q9UIF8; note: % is set by controls: 0 for no effect and ±100 for the full control effect; nearly all actives have a fitted effect of over 60% in size
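BAZ2B (50 nM) with biotin-H3(5-23)K14Ac peptide (50 nM) in PBS pH 7.4, 0.01% Tween-20, preformed 30 min, then compound 30 min at room temperature; top concentration 110uM. AlphaScreen streptavidin donor/nickel chelate acceptor beads (10 ug/mL final), 20 min dark, signal read.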
L3MBTL1 inh-1 – blocks human L3MBTL1. AlphaScreen L3MBTL1–H3K9me1 peptide binding. 230,000 tested, 0.66% active. Potency, µM (doses to about 57.1 µM), without a hit: at the highest dose activity, negative = inhibition, actives largely listed as inhibitors; note: % is set by controls: 0 for no effect and ±100 for the full control effect; nearly all actives have a fitted effect of over 60% in size
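AlphaScreen proximity signal between nickel-chelate acceptor and streptavidin donor beads (final 10 ug/mL) reports binding of 50 nM L3MBTL1 to 75 nM biotin-H3 K9me1 peptide; complex incubated with compounds 30 min at room temperature; cefsulodin titration as control.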
L3MBTL1 inh-2 – validation of human L3MBTL1 methyl-lysine binding inhibitors; shares compounds with L3MBTL1 inh-1; L3MBTL1 methyl-lysine binding inhibition, biochemical qHTS; Potency, µM, usual class: inhibitors; 500 tested, 91% active; AID 540279; note: nearly all actives have a fitted effect of over 70% in size
L3MBTL1 ctr – counter-screen for L3MBTL1 inhibitors: AlphaScreen signal interference; AlphaScreen counterscreen, signal inhibition; Potency, µM (top dose mostly 57.1 µM), for inactives: top-dose activity change, negative = inhibition, hits mostly inhibitors; AID 602224; 500 tested, under 10 active; shares compounds with L3MBTL1 inh-1; note: 0% is about no effect
Active calls of the source: *; ? = inconclusive; . = no result given; [ ] = remark or other dose. Calls come from the whole dose curve; as a rule, active = well fitted curve in the direction sought with a large enough effect; inconclusive = small, poorly fitted or top-dose-only effect, or another doubt; inactive = no such curve, though single readings can be large; an effect the other way counts as inactive or inconclusive. Potency is the fitted concentration of half-maximal effect.

SMILES	G9a block	JMJD2A Tudor	Sfp inh	HP1b chromo inh	BAZ2B block	L3MBTL1 inh-1	L3MBTL1 inh-2	L3MBTL1 ctr
O=C(/C=C/c1ccco1)N(c1ccccn1)c1ccccn1	13µM*	22µM*	40µM*	32µM*	22µM*	4µM*	2.7*	-2%
c1cc(OCCCN2CCCCC2)ccc1CN1CCCCC1	6%	-10%	5%	15%	-16%	.	.	.
CCOC(=O)c1cc(-c2ccc(F)cc2)n(CCC(=O)NC2CCC(C)CC2)c1C (stereo not drawn)	-7%[59 µM]	-23%	.	-9%	-3%	.	.	.
CCN(CC)S(=O)(=O)c1ccc(N2CCOCC2)c(NC(=O)c2c3c(nc4ccccc24)CCC3)c1	-23%[59 µM]	?	15%	-8%	-38%	28µM*	8.4*	0%
Cc1ccc(N=C2NC(=O)/C(=C\c3ccco3)S2)cc1	?	?	-20%	-21%	40µM*	20µM*	27*	-7%
O=c1c2sc3ccccc3c2n(Cc2cccc(C(F)(F)F)c2)c(=O)n1-c1ccccc1	-4%[59 µM]	-10%	.	15%	0%	.	.	.
CC(C)[C@H](NC(=O)c1ccccc1Cl)C(=O)Nc1nc(-c2ccccn2)cs1	-4%	45µM*	?	18%	32µM*	35µM*	24*	18%
COc1cnc(-c2ccccn2)nc1Oc1ccccc1	-4%	89µM*	7%	45%	25µM*	32µM*	21*	40%
COc1ccc(CNC(=O)c2cnc(C)cn2)cc1	-2%[59 µM]	-30%	15%	17%	50µM*	22µM*	17*	13%
CC(C)CCNC(=O)c1ccc(NC(=O)N2CCCCc3ccccc32)cc1	7%[59 µM]	7%	.	38%	-2%	.	.	.
O=C(C1=C(O)C(=O)N(c2nc3ccc(Cl)cc3s2)C1c1ccco1)c1ccco1 (stereo not drawn)	?	13µM*	.	28µM*	45µM*	20µM*	6*	-4%
Cc1cc2c(c(=O)o1)C(c1ccc([N+](=O)[O-])o1)C(C#N)=C(N)O2 (stereo not drawn)	?	-30%	?	13%	?	32µM*	?	9%
Cc1nnc(NS(=O)(=O)c2ccc(N)cc2)s1	0%[59 µM]	-10%	18%	39%	3%	6%	.	.
Cc1ccc(-n2c(C)nc3oc4ccccc4c(=O)c3c2=O)cc1	56µM*	50µM*	7%	-25%	45µM*	40µM*	27*	-2%
CCSC1=NC2(CCN(C(=O)NC3CCCCC3)CC2)N=C1c1ccc(Cl)cc1	-4%[59 µM]	3%	.	39%	8%[57.1 µM]	.	.	.
CCOC(=O)CSc1nc(-c2ccc(C)cc2C)cc(-c2ccccc2)c1C#N	192%[59 µM]	112%	.	222%	84%	.	.	.
CCc1ccc(NCc2cc3cc4c(cc3n(CC(=O)Nc3ccccc3OC)c2=O)OCCO4)cc1	?	?	.	-19%	-36%	.	.	.
Cc1ccc(NC(c2cccc(Cl)c2)c2nnc(-c3ccccc3)o2)cc1F (stereo not drawn)	-3%[59 µM]	-16%	.	15%	?	.	.	.
CC(=O)Nc1ccc2c(COC(=O)CC3Sc4ccccc4NC3=O)cc(=O)oc2c1 (stereo not drawn)	.	79µM*	-2%	?	56µM*	25µM*	8.4*	11%
CCc1ccc(NC(=O)C(CC)n2c(=O)c(C(F)(F)F)nc3ccccc32)cc1 (stereo not drawn)	2%[59 µM]	3%	.	32%	2%	.	.	.
COc1ccc(-c2noc(COc3cc(C)ccc3C)n2)cc1OC	5%[59 µM]	74%	.	39%	88%	.	.	.
CCOC(=O)c1ccc(NC(=O)c2csnn2)cc1	-47%[59 µM]	-16%	.	23%	-36%	.	.	.
O=C(O)c1ccc2c3n(nc2c1)-c1ccc(Cl)cc1CO3	50µM*	-15%	4%	27%	?	5µM*	21*	-4%
CCCSCCCNC(=O)c1ccc2c(c1)sc1nc(-c3ccc(OCC)cc3)cn12	15%[59 µM]	4%	.	65%	20%	.	.	.
Cc1ccc(C(=O)OCC(=O)c2ccc(CC(=O)N3CCOCC3)s2)c(C)c1	45µM*	13µM*	.	-36%	50µM*	20µM*	3*	8%
O=c1cc(-c2ccccc2Cl)c2c([nH]1)CCC2	?	-31%	-15%	23%	-4%	28µM*	?	8%
